For one assay, the system named is CRL-7250. The experiment in a line: Cytotoxic Profiling of Annotated Libraries Using Quantitative High-Throughput Screening (AID 1296008). Further: nearly all actives have a fitted effect of over 60% in size. Further: potency means the concentration at half of the fitted maximal effect. On max response: on the % scale 0 is the no-effect control and ±100 the full control effect. To be noted: Five cell lines viability, CellTiter-Glo ATP luminescence, 48-72 h; max response: stronger effect = lower value. In short, it runs like this: (§1)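 Compounds were pin-transferred onto cells and incubated 48 or 72 hr at 37 degree Celsius, 95% humidity. CellTiter-Glo was added, plates sat 10 min at room temperature, then ATP-coupled luminescence was imaged as the viability read-out.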
Background: Cellular ATP, detected with luciferase, serves as a proxy for viable cell number.

In a further assay the test system is HEK293. The assay is described as above. Conditions: Five cell lines viability, CellTiter-Glo ATP luminescence, 48-72 h; max response: stronger effect = lower value. In short, it runs like this: as §1
Assay [1] relates to HaCat. The description is as above. Conditions: Five cell lines viability, CellTiter-Glo ATP luminescence, 48-72 h; max response: stronger effect = lower value. The method, boiled down: as §1
Another assay concerns KB-3-1. Described as above. To be noted: Five cell lines viability, CellTiter-Glo ATP luminescence, 48-72 h; max response: stronger effect = lower value. The method, boiled down: as §1
In assay [2] the test system is NIH3T3. The description is as above. Conditions: Five cell lines viability, CellTiter-Glo ATP luminescence, 48-72 h; max response: stronger effect = lower value. The method, boiled down: as §1
In the next assay the test system is MCC-13. The experiment in a line: qHTS assay to identify novel small-molecules to repurpose for Merkel cell carcinoma treatment (AID 1296009). Further: nearly all actives have a fitted effect of over 60% in size. Further: potency means the concentration at half of the fitted maximal effect. On activity change, negative = cytotoxicity: on the % scale 0 is the no-effect control and ±100 the full control effect. Conditions: MCC and control cell lines, CellTiter-Glo viability, 72 h; series mostly up to 46 µM. The method, boiled down: (§2)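 qHTS format: cells treated with library compounds in DMSO across 8 (NPC) or 11 (MIPE) concentrations. Readout after 72 hr at 37 degree celsius was CellTiter-Glo luminescence.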

A further assay concerns MKL-1. The description is as above. To be noted: MCC and control cell lines, CellTiter-Glo viability, 72 h; series mostly up to 46 µM. The method, boiled down:
as §2

Another assay relates to MKL-2. The description is as above. To be noted: MCC and control cell lines, CellTiter-Glo viability, 72 h; series mostly up to 46 µM. The method, boiled down:
as §2

In assay [3] the test system is NIH3T3. The description is as above. Conditions: MCC and control cell lines, CellTiter-Glo viability, 72 h. The method, boiled down: as §2
Another assay has as its system UISO. Described as above. To be noted: MCC and control cell lines, CellTiter-Glo viability, 72 h; series mostly up to 46 µM. In short, it runs like this:
as §2

Another assay relates to WaGa. The description is as above. Conditions: MCC and control cell lines, CellTiter-Glo viability, 72 h; series mostly up to 46 µM. The method, boiled down: as §2
For another assay, the system named is C33A. As to the kind of experiment: Primary qHTS to identify gynecologic anti-cancer compounds using libraries of approved drugs and bioactive compounds (AID 1345084). Further: on the % scale 0 is the no-effect control and ±100 the full control effect; nearly all actives have a fitted effect of over 55% in size. To be noted: Gynecologic cancer cell panel viability, ATPlite luminescence, 48 h; series mostly up to 57.5 µM. The method, boiled down: (§3)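 Five-point cytotoxicity, 48 h drug exposure at 37 C, 5% CO2, on cells seeded 16 h beforehand. ATP content read by ATPlite luminescence.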

A further assay relates to CAOV3. The description is as above. To be noted: Gynecologic cancer cell panel viability, ATPlite luminescence, 48 h; series mostly up to 57.5 µM. The method, boiled down:
as §3

A further assay deals with CASKI. Described as above. To be noted: Gynecologic cancer cell panel viability, ATPlite luminescence, 48 h; series mostly up to 57.5 µM. The method, boiled down:
as §3

A further assay deals with Es-2. Described as above. Conditions: Gynecologic cancer cell panel viability, ATPlite luminescence, 48 h; series mostly up to 57.5 µM. The method, boiled down: as §3
In the next assay the test system is W2. The experiment in a line: qHTS profiling for inhibitors of Plasmodium falciparum proliferation (AID 504749). Further: nearly all actives have a fitted effect of over 60% in size. Further: potency means the concentration at half of the fitted maximal effect. Conditions: P. falciparum in erythrocytes, SYBR Green DNA, 72 h; series mostly up to 28.7 µM. The method, boiled down:
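Parasite proliferation within erythrocytes, 72 h exposure. Endpoint: SYBR Green I fluorescence after overnight lysis at room temperature. Controls: 0.29 uM artemisinin, DMSO.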
For orientation: In qHTS, concentration-response curves come from the screen itself.

Assay [4] relates to HACAT. The experiment in a line: qHTS assay to identify novel small-molecules to repurpose for Merkel cell carcinoma treatment (AID 1296009). Further: nearly all actives have a fitted effect of over 60% in size. Further: potency means the concentration at half of the fitted maximal effect. On activity change, negative = cytotoxicity: on the % scale 0 is the no-effect control and ±100 the full control effect. Conditions: MCC and control cell lines, CellTiter-Glo viability, 72 h. The method, boiled down: as §2
For a further assay, the system named is HEK293T. The description is as above. To be noted: MCC and control cell lines, CellTiter-Glo viability, 72 h. The method, boiled down: as §2
The next assay relates to HeLa. As to the kind of experiment: Primary qHTS to identify gynecologic anti-cancer compounds using libraries of approved drugs and bioactive compounds (AID 1345084). Further: on the % scale 0 is the no-effect control and ±100 the full control effect; nearly all actives have a fitted effect of over 55% in size. To be noted: Gynecologic cancer cell panel viability, ATPlite luminescence, 48 h; series mostly up to 57.5 µM. In short, it runs like this: as §3
The test system of the next assay is MCC-26. As to the kind of experiment: qHTS assay to identify novel small-molecules to repurpose for Merkel cell carcinoma treatment (AID 1296009). Further: nearly all actives have a fitted effect of over 60% in size. Further: potency means the concentration at half of the fitted maximal effect. On activity change, negative = cytotoxicity: on the % scale 0 is the no-effect control and ±100 the full control effect. To be noted: MCC and control cell lines, CellTiter-Glo viability, 72 h; series mostly up to 46 µM. The method, boiled down:
as §2

[5] abbreviates: at 44.8 µM (top of the series) unless noted.

Several values for one entry are separate records, joined by “and”; a condition that tells them apart may be missing. Equal values may be shown once. Records with an inconclusive call do not appear. More than one record can exist for a structure, and the calls need not agree. Activity calls are given as the source filed them. The call rests on the fitted dose curve; in most records, active means well fitted curve in the direction sought with a large enough effect; inconclusive means small, poorly fitted or top-dose-only effect, or another doubt; inactive means no such curve, though single readings can be large; an effect the other way counts as inactive or inconclusive.

Take `CC(C)(C)NC(=O)[C@H]1CC[C@H]2[C@@H]3CC[C@H]4NC(=O)C=C[C@]4(C)[C@H]3CC[C@]12C`: the max response in the assay on CRL-7250 is -15.1% (inactive) and -1.46% (inactive); in the assay on HEK293, -5.16% (inactive); in the assay with HaCat [1], -13.8% (inactive) and -8.14% (inactive); in the assay on KB-3-1, 9.49% (inactive) and 2.45% (inactive); in the assay on NIH3T3 [2], 2.59% (inactive). Besides, the result in the assay on NIH3T3 [2] and with NIH3T3 [3] (setting [5]) was inactive. Also, the Potency result with MCC-13, in the assay with MKL-1, in the assay on MKL-2, in the assay with UISO, in the assay on WaGa and in the assay with C33A was “inactive” throughout. Moreover, the Potency result in the assay with CAOV3, in the assay with CASKI and in the assay with Es-2 was “inactive” throughout.
In the case of `COc1nc(N)nc2c1ncn2[C@@H]1O[C@H](CO)[C@@H](O)[C@@H]1O`, the Potency result with W2, with MCC-13, with MKL-1, in the assay on MKL-2, with UISO and in the assay on C33A was “inactive” throughout. Further, the Potency result in the assay with CAOV3, in the assay with CASKI and in the assay with Es-2 was “inactive” in each case. Also, the max response was -2.22% (inactive) and 4.78% (inactive) in the assay with CRL-7250; -9.88% (inactive) and 4.97% (inactive) in the assay on NIH3T3 [2]. Also, the compound was classed as inactive with HEK293, in the assay on HaCat [1], in the assay on KB-3-1, in the assay with HACAT [4] (setting [5]) and in the assay with HEK293T (setting [5]). Further, in the assay with WaGa, the Potency entry is “inactive and 18.7 µM (active)”.
As to `Cc1ccnc2c1NC(=O)c1cccnc1N2C1CC1`, the Potency result with W2, in the assay with MCC-13, in the assay with MKL-1, in the assay with MKL-2, in the assay with UISO and in the assay with WaGa was “inactive” in each case. For the same compound, the Potency result in the assay with C33A, in the assay with CAOV3, in the assay with CASKI, with Es-2 and with HeLa was “inactive” in each case. Besides, the result in the assay on CRL-7250, in the assay with HaCat [1], in the assay with KB-3-1 and with HACAT [4] (setting [5]) was inactive. Also, the max response with HaCat [1] was -1.71% (inactive); in the assay with KB-3-1, 17.8% (inactive); in the assay with NIH3T3 [2], -5.8% (inactive) and 2.37% (inactive).
As for `COc1c(N2CCNC(C)C2)c(F)cc2c(=O)c(C(=O)O)cn(C3CC3)c12` (stereo unspecified), the Potency entry in the assay with W2, with MCC-13, in the assay with MKL-1, in the assay on MKL-2, in the assay with UISO and in the assay on WaGa was “inactive” each time. Further, the Potency entry in the assay with C33A, in the assay with CAOV3, in the assay with CASKI and in the assay on Es-2 was “inactive” throughout. Also, the values for the max response with CRL-7250, in the assay on KB-3-1 and in the assay on NIH3T3 [2] were -3.69% (inactive), 0.558% (inactive) and -3.19% (inactive), respectively. Also, the result in the assay on HaCat [1], with KB-3-1, in the assay with NIH3T3 [2], with HACAT [4] (setting [5]) and in the assay on NIH3T3 [3] (setting [5]) was inactive.
Take `CC(N)C12CC3CC(CC(C3)C1)C2` (stereo unspecified): in the assay on W2, the Potency is 6750 nM (active). Besides, the max response in the assay with CRL-7250 is 1.82% (inactive) and 3.28% (inactive); with HEK293 it was -21.7% (inactive) and 2.38% (inactive); in the assay with HaCat [1], 2.96% (inactive) and 2.31% (inactive); with KB-3-1, 16.9% (inactive) and 3.92% (inactive). Moreover, the call with NIH3T3 [2] and in the assay with NIH3T3 [3] (setting [5]) was inactive. The Potency entry with MCC-13, in the assay with MCC-26, in the assay on MKL-1, in the assay on MKL-2, in the assay on UISO and in the assay on WaGa was “inactive” in each case. Also, the Potency result in the assay with C33A, in the assay on CAOV3, with CASKI, in the assay on Es-2 and in the assay on HeLa was “inactive” each time.
For `Nc1nc(N)c2nc(CNc3ccc(C(=O)NC(CCC(=O)O)C(=O)O)cc3)cnc2n1` (stereo unspecified), the Potency result in the assay with W2, in the assay with MCC-26, with MKL-1 and in the assay on MKL-2 was “inactive” throughout. Besides, the Potency in the assay on CRL-7250 is 118 nM (active); in the assay with HEK293, 132 nM (active); with KB-3-1, 33.2 nM (active); in the assay with NIH3T3 [2] it was 93.5 nM (active). Further, the max response with HaCat [1] is 4.29% (inactive).
Regarding `N[C@@H](C(=O)N[C@@H]1C(=O)N2C(C(=O)O)=C(Cl)CS[C@H]12)c1ccccc1`, the Potency result in the assay with W2, with MCC-13, with MCC-26, in the assay on MKL-1, in the assay with MKL-2 and in the assay on UISO was “inactive” each time. In the assay with WaGa, the Potency result is “inactive”. The max response with CRL-7250 is 3.96% (inactive) and -9.13% (inactive); with KB-3-1, 16.8% (inactive) and 8.23% (inactive). Further, the compound was classed as inactive in the assay with HEK293, in the assay with HaCat [1], in the assay with NIH3T3 [2], in the assay on HACAT [4] (at 9.27 µM (top of the series)), with HACAT [4] (at 44.8 µM (top of the series)) and in the assay on HEK293T (at 9.27 µM (top of the series)). The compound was classed as inactive with HEK293T (at 44.8 µM (top of the series)), in the assay with NIH3T3 [3] (at 9.27 µM (top of the series)) and with NIH3T3 [3] (at 44.8 µM (top of the series)). Also, the activity change, negative = cytotoxicity was 7.76% [at 11.6 µM] (inactive) in the assay on C33A, 16.8% [at 11.6 µM] (inactive) in the assay with CAOV3, 2.82% [at 11.6 µM] (inactive) in the assay with CASKI and 3.68% [at 11.6 µM] (inactive) with Es-2.
In the case of `NC(=O)N1c2ccccc2CC(=O)c2ccccc21`, the Potency result in the assay on W2, in the assay on MCC-13, in the assay with MCC-26, with MKL-1, with UISO and in the assay on WaGa was “inactive” throughout. Further, the Potency result in the assay with C33A, with CAOV3, in the assay on CASKI, with Es-2 and in the assay on HeLa was “inactive” in each case. Moreover, the max response with CRL-7250 was 1.16% (inactive) and -4.89% (inactive); in the assay with KB-3-1 it was -10.3% (inactive) and 3.64% (inactive). In addition, the result in the assay with HEK293, with HaCat [1], in the assay with NIH3T3 [2], in the assay on HACAT [4] (setting [5]), in the assay on HEK293T (setting [5]) and with NIH3T3 [3] (setting [5]) was inactive. Also, the Potency in the assay on MKL-2 is 6.68 µM (active) and inactive.
For the compound `NC(=O)c1cccc(N)c1`, the max response was -10% (inactive) with CRL-7250, -4.67% (inactive) in the assay on HEK293 and -6.72% (inactive) with HaCat [1]. For the same compound, the result in the assay on KB-3-1, in the assay on NIH3T3 [2] and with NIH3T3 [3] (setting [5]) was inactive. Further, the Potency result with MCC-13, with MKL-1, in the assay with MKL-2, in the assay on UISO and in the assay with WaGa was “inactive” each time.
Turning to `CCN(CC)CCn1c(=O)c(Cc2ccc(OC)cc2)nc2ccccc21`, the max response was -4.28% (inactive) in the assay on CRL-7250, -7.99% (inactive) in the assay on HaCat [1] and -9.16% (inactive) with KB-3-1. The result with KB-3-1, in the assay on NIH3T3 [2] and in the assay with NIH3T3 [3] (setting [5]) was inactive. The Potency result with MCC-13, in the assay with MCC-26, with MKL-1, in the assay on MKL-2, in the assay with UISO and with WaGa was “inactive” each time.

The values are drawn from PubChem BioAssay (NCATS).
